Screening results: PubChem, several laboratories
The list is not random: actives were taken first. Their share in the collection is about 2.5%.
EWS-Fli block: blocks EWS/Fli oncoprotein-driven transcription; A673 NR0B1-luciferase reporter, viability-normalised; inhibition, % at 12.6 µM; hit rate 0.67% among 350,000;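 active means mean inhibition of at least 50% after viability correction, with every replicate also passing that limit; inconclusive means mean reaches 50% but only one of two replicates passes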;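 further: firefly luciferase signal divided by Alamar Blue viability fluorescence both relative to DMSO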
PAX8 inh HTS: lowers PAX8-driven luciferase in RMG-I cells; RMG-I TPO-luciferase reporter, SteadyGlo, 24 h; inhibition, % at 12.6 µM; hit rate 1.2% among 360,000; AID 652154;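 active means mean replicate inhibition at least 60% with every replicate also reaching 60%; inconclusive means only one of the two criteria is met; inactive means mean below 60% and not all replicates reaching 60%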;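 further: luciferase light reporting Pax8 driven TPO promoter activity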
HIV Env fusion: HIV envelope-mediated fusion inhibition; HeLa-JRFL Env/CEM21 cell fusion, luciferase; inhibition, % at 12.3 µM; hit rate 1.1% among 360,000; AID 651610;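 active means mean replicate inhibition score of at least 50 and every replicate individually at or above 50; inconclusive means only one of the two criteria met; inactive means mean below 50 and not all replicates reaching 50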
F508del corr: CFTR F508del correction in bronchial cells; activity (quench increase), % at 7.58 µM; AID 720511; hit rate 0.36% among 350,000; CFBE cells, YFP halide quenching; stimulated with forskolin plus potentiator P3; % fluorescence drop versus neutral controls;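 active means mean added fluorescence quench of at least 8% versus neutral control, with both replicates also reaching 8%; inconclusive means only one of the mean or replicate conditions met; inactive means mean below 8% and not both replicates reaching 8%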;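 further: cells transiently co-express mutant CFTR-F508del with the halide-sensitive YFP; corrector assay measuring rescue of mutant channel to the surface after 24 h compound exposure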
GAA850 FXN act: activators of GAA850 frataxin (FXN) promoter; activation, % at 6 µM; HEK293 lucGAA850 FXN promoter luciferase reporter, 24 h; percent of 10 µM SAHA response; hit rate 0.56% among 360,000;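 active means activation above the average of all compounds screened plus 3 SD, cutoff fixed separately per campaign, cut at about 7.5% in these data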
Numbers stand for hits; . = inactive; ? = inconclusive; / = no result given; ! = not active in a repeat; [ ] = dose if it differs, or a comment.

SMILES	EWS-Fli block	PAX8 inh HTS	HIV Env fusion	F508del corr	GAA850 FXN act
COc1ccc(CNC(=O)N(C)C[C@H]2OCc3ccccc3-c3ccccc3C(=O)N([C@H](C)CO)C[C@@H]2C)cc1	.	.	72[16.7 µM]	.	/
CNC[C@@H]1OCCCC[C@H](C)Oc2ccc(NS(=O)(=O)c3c(C)noc3C)cc2C(=O)N([C@@H](C)CO)C[C@H]1C	.	.	.	.	/
Cc1cc(C)cc(NS(=O)(=O)c2ccc(-c3cnc(C4CC4)o3)cc2)c1	/	74.7	.	.	.
Cc1ccc(S(=O)(=O)Nc2ccc3c(c2)C(=O)N([C@H](C)CO)C[C@H](C)[C@H](CN(C)S(=O)(=O)c2ccc(F)cc2)OCCCC[C@H](C)O3)cc1	.	68	.	.	/
C[C@@H]1CN([C@H](C)CO)C(=O)c2cc(NC(=O)Nc3ccc(C(F)(F)F)cc3)ccc2O[C@@H](C)CCCCO[C@@H]1CN(C)C(=O)Nc1cccc2ccccc12	.	.	.	.	/
O=C(Nc1cccc(F)c1)N1CCCCN2[C@@H](CO)[C@@H](c3ccc(-c4ccncc4)cc3)[C@@H]2C1	.	110.0	/	.	/
CC=Cc1ccc2n(c1=O)C[C@H]1[C@H](CO)[C@@H](C(=O)N[C@@H](C)c3ccccc3)[C@@H]2N1Cc1cncnc1 (mixture of isomers)	.	.	/	.	/
C[C@H]1CN([C@@H](C)CO)C(=O)c2cccc(NS(=O)(=O)c3ccc(Cl)cc3)c2O[C@@H]1CN(C)Cc1ccc(C(F)(F)F)cc1	.	/	57.0[16.7 µM]	.	/
C[C@@H]1CN([C@@H](C)CO)C(=O)c2cc(NC(=O)Cc3ccccc3)ccc2O[C@@H](C)CCCCO[C@@H]1CN(C)S(=O)(=O)c1cn(C)cn1	.	.	.	.	/
C[C@@H]1CN([C@H](C)CO)C(=O)c2cccc(NC(=O)Nc3ccc4c(c3)OCO4)c2O[C@H]1CN(C)S(=O)(=O)c1cccs1	.	/	/	.	/
COC(=O)C[C@@H]1C[C@H]2c3cc(NS(=O)(=O)c4cccc(OC)c4)ccc3O[C@H]2[C@@H](CO)O1	.	.	60[16.7 µM]	.	/
O=C(C[C@@H]1C[C@@H]2c3cc(NC(=O)Nc4ccccc4)ccc3O[C@@H]2[C@H](CO)O1)NC1CCCCC1	.	.	.	.	/
CCN(CC)CCN1C(=O)c2ccccc2NC1c1cc(OC)c(OC)c(OC)c1 (stereo not drawn)	.	/	/	.	.
C[C@@H]1CCCCO[C@H](CN(C)Cc2ccc(Cl)c(Cl)c2)[C@@H](C)CN([C@H](C)CO)C(=O)c2cc(NS(=O)(=O)c3ccc(F)cc3)ccc2O1	.	.	.	.	/
Cc1ccc(-c2cnc3c(c2)C(=O)N([C@@H](C)CO)C[C@@H](C)[C@H](CN(C)Cc2ccccc2C(=O)O)O3)cc1	.	/	.	.	/
C[C@@H]1CN([C@H](C)CO)S(=O)(=O)c2ccc(C#Cc3ccccc3F)cc2O[C@H]1CN(C)C(=O)c1ccc2c(c1)OCO2	.	63.1!	.	.	.
Cc1nn(Cc2c(F)c(F)c(F)c(F)c2F)c(C)c1NC(=O)c1ccc(COc2ccc(F)cc2)o1	/	/	67	/	.
CC(C)NC(=S)N/N=C/c1ccc2c(c1)OCCO2	83	.	.	/	.
C[C@H]1CCCCO[C@@H](CN(C)S(=O)(=O)c2ccc(F)cc2)[C@@H](C)CN([C@@H](C)CO)C(=O)c2cc(NS(=O)(=O)c3ccc(Cl)cc3)ccc2O1	.	68.6	.	.	/
Cc1cccc(NC(=O)C2CCN(S(=O)(=O)c3ccc4c(c3)OCCCO4)CC2)n1	.	.	83	.	.
CCN(CC)CCNC(=O)c1cc(-c2cccnc2)nc2ccc(S(=O)(=O)N3CCC(C)CC3)cc12	63.1	.	.	.	.
O=c1oc2ccccc2c(Nc2cc3ccccc3cc2O)c1[N+](=O)[O-]	.	.	.	8.5	.
CO[C@@H]1CN(C)C(=O)c2cc(NC(=O)Nc3ccccc3F)ccc2OC[C@@H](C)N(Cc2ccccc2F)C[C@H]1C	.	/	.	.	/
CN1C[C@@H]2[C@@H]3C(=O)N(Cc4ccccc4)C(=O)[C@@H]3[C@](Cc3ccccc3)(C1=O)N2C(=O)c1ccc(C(C)(C)C)cc1	.	99	.	.	.
CCCS(=O)(=O)c1cnc(C2COc3ccccc3O2)nc1N (stereo not drawn)	86	.	.	.	.
SMILES	EWS-Fli block	PAX8 inh HTS	HIV Env fusion	F508del corr	GAA850 FXN act
COc1ccc(C2CC(c3cccs3)=NN2C(=O)c2ccccc2)cc1OC (stereo not drawn)	.	.	.	.	.
C[C@@H]1CN([C@@H](C)CO)S(=O)(=O)c2ccc(C3=CCCC3)cc2O[C@@H]1CN(C)C(=O)C1CCOCC1	.	.	69.7[16.7 µM]	.	/
Cc1cc(NC(=O)CS(=O)(=O)c2cn(Cc3cccc(F)c3)c3ccccc23)no1	/	.	73	/	.
C[C@@H](NC(=O)C[C@@H]1CC[C@@H](NC(=O)C2CCC2)[C@H](CO)O1)c1ccccc1	.	.	.	.	/
CC(=O)N(C)C[C@H]1Oc2ncc(C#Cc3cccnc3)cc2C(=O)N([C@@H](C)CO)C[C@@H]1C	.	/	.	.	/
CCOc1ccc(N(CC(=O)Nc2ccccc2C)S(=O)(=O)c2c(C)noc2C)cc1	58	.	.	.	.
CCCCCN1C=CC(=C2C(=O)c3ccccc3C2=O)C=C1	91	99	72	.	.
Cc1cc(-n2c(SCC(=O)Nc3ccc(Br)cc3)nc3n[nH]c(C)c3c2=N)ccc1Cl	/	.	.	.	.
CCOC(=O)c1oc2cccc(O)c2c1CN(Cc1ccccc1)C(C)=O	/	/	60	/	.
Cn1cccc1/C=C1\SC(=Nc2cccc(O)c2)NC1=O	.	.	.	9.1	.
C#CCN(C[C@@H]1[C@@H](OC(=O)NCc2ccccc2F)[C@@H](OC(=O)NCc2ccccc2F)Cn2c(=O)ccc(=O)n21)S(=O)(=O)c1ccc(C)cc1	.	105	.	.	.
C#CCN([C@H](/C=C/C1CC1)[C@@H](O)Cc1ccccc1)[C@@H](Cc1ccccc1)C(=O)OC	.	.	.	.	/
COc1ccc(NC(=O)N(C)C[C@H]2Oc3c(cccc3N(C)C)C(=O)N([C@@H](C)CO)C[C@@H]2C)cc1	.	.	.	.	/
COc1cccc(CN2CC(C(=O)N(C)Cc3ccc(C)cc3)CCC2=O)c1 (stereo not drawn)	/	.	58.2	.	.
COc1ccccc1N(C(=O)CCl)c1cn(C(C)=O)c2ccccc12	.	114	.	.	.
CC1=C(C(=O)NC(C)C)C2(CCC(C)CC2)OC1=O (stereo not drawn)	.	.	61	.	.
CCOP(=O)(c1ccc(N(C)C)cc1)C(O)c1c(Cl)cccc1Cl (stereo not drawn)	/	.	.	/	.
C[C@H]1CCCCO[C@@H](CN(C)Cc2ccc(C(=O)O)cc2)[C@@H](C)CN([C@@H](C)CO)C(=O)c2cc(NS(=O)(=O)c3ccc(F)cc3)ccc2O1	.	.	.	.	/
O=C(C[C@H]1CC[C@H](NS(=O)(=O)c2ccccc2)[C@H](CO)O1)N1CCc2ccccc2C1	.	.	.	.	/
CC(=O)Oc1c(C)cc(Cl)cc1C(=O)Nc1ccc([N+](=O)[O-])cc1Cl	.	.	?	13	.
CCCC(=O)Nc1ccc2c(c1)nc(CN1CCN(C(=O)OCC)CC1)n2CC	.	.	.	12	.
CCCC(=O)Nc1ccc2c(c1)C(=O)N(C)C[C@H](OC)[C@@H](C)CN(Cc1nccs1)[C@@H](C)CO2	.	.	.	.	/
C[C@H](CO)N1C[C@H](C)[C@H](CN(C)C(=O)Nc2ccc3c(c2)OCO3)Oc2ccc(NC(=O)CCC(F)(F)F)cc2CC1=O	.	.	.	.	/
CCOC(=O)[C@H]1[C@H]2COc3ccc(Br)cc3[C@@H]2N2C(=O)N(c3ccccc3)C(=O)[C@@]12C	.	.	.	.	.
